Rows were chosen to be rich in hits. Some 3.4% of all compounds tested hit in one or more screens of this group.
PLCg1 inh: PLC-gamma1 (human) inhibition, primary screen; P19174; purified PLC-gamma1, fluorogenic substrate, fluorescence; inhibition, % at 12.2 µM; actives 0.84% (n = 370,000); AID 720700
ADAM17 inh: ADAM17 inhibition, QFRET primary screen; P78536; recombinant ADAM17, EDANS/DABCYL FRET peptide cleavage; inhibition, % at 6.95 µM; actives 0.83% (n = 370,000); AID 720648;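 active means inhibition above the mean of compounds lying between control limits plus 3 SD, set per campaign, cut at about 8.5% in these data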
ADAM10 inh: inhibits human ADAM10; recombinant ADAM10, EDANS/DABCYL FRET peptide cleavage, 3 h; inhibition, % at 7 µM; actives 0.62% (n = 370,000);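 active means inhibition above a per-campaign cutoff equal to the mean of compounds falling between control-based bounds plus 3 SD, cut at about 20% in these data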
Target sequence (O14672 214-748 limits assumed): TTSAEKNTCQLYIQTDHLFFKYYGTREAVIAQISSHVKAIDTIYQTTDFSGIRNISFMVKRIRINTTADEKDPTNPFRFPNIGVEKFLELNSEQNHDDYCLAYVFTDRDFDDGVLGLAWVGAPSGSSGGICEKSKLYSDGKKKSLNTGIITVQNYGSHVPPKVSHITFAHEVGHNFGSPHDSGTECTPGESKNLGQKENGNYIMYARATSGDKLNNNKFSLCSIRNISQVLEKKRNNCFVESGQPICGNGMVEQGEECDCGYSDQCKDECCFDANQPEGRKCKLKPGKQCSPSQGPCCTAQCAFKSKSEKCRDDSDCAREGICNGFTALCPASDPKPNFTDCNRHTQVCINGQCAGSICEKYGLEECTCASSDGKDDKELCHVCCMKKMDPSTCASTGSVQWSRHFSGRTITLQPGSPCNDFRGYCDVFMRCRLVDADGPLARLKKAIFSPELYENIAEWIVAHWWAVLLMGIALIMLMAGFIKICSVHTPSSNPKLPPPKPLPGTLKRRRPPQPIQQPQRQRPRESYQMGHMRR
HGIII-sPLA2 inh: Blocks human group III sPLA2 activity; Q9NZ20; QFRET BODIPY PC-A2 liposome hydrolysis, fluorescence; inhibition, % at 12.2 µM; actives 0.56% (n = 370,000);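 active means inhibition above mean plus 3 SD of compounds lying within the high and low control bounds, cut at about 19% in these data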
KLK7 zymogen act: activators of human kallikrein-7 zymogen; purified proKLK7, EDANS-DABCYL substrate fluorescence; 100% is mature enzyme control, 0% vehicle; activation, % at 7 µM; actives 0.9% (n = 370,000); P49862;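 active means activation above the mean of all tested compounds plus 3 SD, computed per campaign excluding outliers beyond control limits, cut at about 13% in these data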
PLCb3 inh: blocks human PLC-beta3 enzyme activity. Q01970. Purified PLC-beta3, fluorogenic substrate, fluorescence. inhibition, % at 12.2 µM. actives 0.18% (n = 370,000). AID 720704; in the data active means inhibition above about 11%
PLCg1 ctr: inhibits human PLC-gamma1 in PLC-beta3 counter-screen; actives 3.1% (n = 3,300); inhibition, % at 12.3 µM; purified PLC-gamma1, fluorogenic substrate, fluorescence; shares compounds with PLCg1 inh; AID 743258
PLCb3 confirm: confirmation of human PLC-beta3 inhibitors | inhibition, % at 12.3 µM | actives 1% (n = 3,300) | purified PLC-beta3, fluorogenic substrate fluorescence | shares compounds with PLCg1 inh; in the data active means inhibition above about 11%
Of the large screens only hits and unclear results are named; the others gave an inactive call (follow-up assays come after a bar, where shown). Unless noted, no stated cut-off is given here; in the data, active means inhibition above about 9.5%; inactive means the rest.

CCc1ccc(/C=C2\SC(=S)N(CCCC(=O)N(CCO)c3ccccc3)C2=O)cc1	none
CCOC(=O)C1=CC[C@@H](c2ccccc2)N(S(=O)(=O)c2ccc(C)cc2)[C@H]1/C=C/c1ccccc1	none
Cn1cnnc1SCNC(=O)C(F)(F)F	PLCb3 inh 12 | PLCg1 ctr inactive | PLCb3 confirm inactive
Cc1ccc(C)c(NC2CCCCC2NS(=O)(=O)c2ccccc2)c1 (configuration not stated)	none
O=C(Nc1ccc2c(c1)OCO2)c1cccc(S(=O)(=O)N2CCCC2)c1	PLCb3 inh 11 | PLCg1 ctr inactive | PLCb3 confirm inactive
CCOC(=O)c1c(NC(=O)COC(=O)c2nccnc2N)sc2c1CCC2	none
COc1ccc(-c2nnc(SCC(=O)NCc3cccs3)n2CC(C)C)cc1	PLCg1 inh 10 | PLCg1 ctr inactive | PLCb3 confirm inactive
CCCCN1C(=O)N2Cc3ccccc3C2CS1(=O)=O (configuration not stated)	none
O=C1C(=O)N(CCO)C(c2ccc(Br)cc2)/C1=C(\O)c1ccccc1 (configuration not stated)	PLCg1 inh 12.0 | PLCg1 ctr inactive | PLCb3 confirm inactive
Cc1ccc(S(=O)(=O)CCC(=O)N(CCCN2CCOCC2)c2nc3ccccc3s2)cc1	PLCg1 inh 13 | PLCg1 ctr inactive | PLCb3 confirm inactive
O=C(O)c1ccccc1C(=O)Nc1ccc(S(=O)(=O)N2CCCC2)cc1	PLCg1 inh 10 | PLCg1 ctr inactive | PLCb3 confirm inactive
O=C(O)CCN(Cc1ccccc1)S(=O)(=O)c1ccc(Cl)cc1F	PLCg1 inh 9.6 | PLCg1 ctr inactive | PLCb3 confirm inactive
O=C(NCc1ccc2c(c1)OCO2)c1cccs1	none
COc1ccc(CCNC(=O)Nc2ccc3c(c2)[C@@]2(CC(=O)N(CC(C)C)C2c2ccccc2)C(=O)N3C)cc1OC (some centres not stated)	none
CN1C(=O)[C@@]2(O[C@H]3C=CC=CN3C3=C2C(=O)CCC3)c2cc([N+](=O)[O-])ccc21	none
COc1ccc2c(c1)CCCN2C(=O)C1CCCN(S(=O)(=O)c2ccccc2)C1 (configuration not stated)	none
COC(=O)CN1CC(=O)N(c2ccccc2)C1=S	PLCg1 inh 10 | PLCg1 ctr inactive | PLCb3 confirm inactive
COc1ccc(NC(=O)C2CC(=O)OC2c2ccccc2)cc1 (configuration not stated)	PLCg1 inh 10 | PLCg1 ctr inactive | PLCb3 confirm inactive
O=C(Nc1cccnc1)c1ccccc1O	none
O=C(COC(=O)/C=C/c1ccc([N+](=O)[O-])cc1)NC(=O)NC1CCCCC1	none
NC(=O)CC(NC(=O)Cc1cccc2ccccc12)c1ccc(N2CCCCCC2)c([N+](=O)[O-])c1 (configuration not stated)	PLCg1 inh 13.5, PLCb3 inh 13.2 | PLCg1 ctr 10.1 | PLCb3 confirm inactive
O=C(Nn1c(SCc2cccc([N+](=O)[O-])c2)nc2ccccc2c1=O)c1ccccc1	PLCg1 inh 11 | PLCg1 ctr inactive | PLCb3 confirm inactive
CC(=O)N=c1sc(C(C)(C)C)c(C)n1C	PLCg1 inh 9.8 | PLCg1 ctr inactive | PLCb3 confirm inactive
CC(=O)N1C[C@@H](CN2C(=O)CCC2=O)[C@@H]2C[C@H]1c1ccccc1N2C	none
COc1ccc(C(=O)OCC(=O)Nc2c(C)n(C)n(-c3ccccc3)c2=O)cc1	PLCg1 inh 12.0 | PLCg1 ctr inactive | PLCb3 confirm inactive
CC(O)Cc1cn(CC(=O)N2CCN(C(=O)OC(C)(C)C)CC2)nn1 (configuration not stated)	PLCg1 inh 13 | PLCg1 ctr inactive | PLCb3 confirm inactive
